Out of some 340,000 compounds screened, about 3,300 (0.97%) were called active.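 How the source made its calls: active means maximum activity change below -70%; inconclusive means maximum activity change from -70% to -50%; inactive means maximum activity change above -50%.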 Shown is part of a subset that was picked to be rich in actives.
On the % scale 0 is the no-effect control and ±100 the full control effect.

For this assay, the system named is Potassium voltage-gated channel subfamily H member 2, brain isoform KCNH2 3.1 (human). The experiment in a line: qHTS for Inhibitors of KCHN2 3.1: Mutant qHTS. The note with it: U2OS KCNH2 3.1, thallium flux FluxOr; active compounds read low. The essentials: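 Thallium flux read-out: FluxOr dye with Red40 quencher in HBSS/HEPES, 45 min at RT. Rate constants from kinetic reads were normalized to positive and negative DMSO controls. Cells: U2OS virally expressing the 3.1 isoform.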
On the technique in general: Quantitative high-throughput screening tests each substance at several concentrations.
`CCCN1Cc2cccc(C(=O)NCc3ccccc3)c2C1=O`: the activity change is -73.5% (active). The value for `Cc1cccc(C(=O)OCC(=O)Nc2sccc2C(N)=O)c1C` was 0.26% (inactive); that for `O=C1CC[C@@H](C(=O)N2CSC[C@@H]2C(=O)Nc2ccc(C(F)(F)F)cc2)N1` was 0.48% (inactive); that for `COc1ccc2nc(-c3ccccn3)ccc2c1` was 6.65% (inactive). The value for `O[C@@H]1C[C@H](c2ccccc2)N(Cc2cccs2)C[C@H]1n1cc(C2CC2)nn1` was -10.3% (inactive). On to `C[C@H](O)[C@@H]1C(=O)N2CCc3c([nH]c4ccccc34)[C@@H]2C[C@@H]1N(C)C(=O)Nc1ccc(F)cc1`, for which the activity change was -6% (inactive).

As to `CCN=C1S/C(=C\c2cc(Br)ccc2OCC(=O)OCC)C(=O)N1CC`, the activity change is -71.6% (active). The value for `COc1ccc(C(=O)Nc2sc(C)c(C)c2CN2CCOCC2)cc1` was 0.971% (inactive); that for `O=C1c2cccc3cccc(c23)C(=O)N1CCCCCc1n[nH]c(=S)o1` was -159% (active); that for `CCCCN1C(N)=NC[C@@H]1Cc1ccccc1` was 12.8% (inactive). On to `O=Cc1cn(CCOc2ccc(F)cc2)c2ccccc12`, for which the activity change was -5.46% (inactive). To `Nc1nnc(SCC(=O)NC2CCCc3ccccc32)s1` (stereo unspecified) belongs -15.6% (inactive). As for `CC(Oc1ccc(Cl)cc1)C(=O)OCC(=O)Nc1ncc(Cl)cc1Cl` (stereo unspecified), the activity change is -101% (active). On to `COc1cccc(OCC(=O)NCCS(=O)(=O)N2CCN(c3ccccc3)CC2)c1`, for which the activity change is -1.4% (inactive).

`C[C@H](CO)N1C[C@H](C)[C@@H](CN(C)S(=O)(=O)c2ccc(Oc3ccccc3)cc2)OCc2cn(nn2)CCCC1=O`: the activity change was 2.39% (inactive). The value for `C[C@H]1CN([C@@H](C)CO)C(=O)CCCn2cc(nn2)CO[C@@H]1CN(C)S(=O)(=O)c1ccccc1C#N` was -13.5% (inactive); that for `Cc1nc(N2CCN(c3ccccn3)CC2)c2c(C)c(C(=O)Nc3ccc(F)c(Cl)c3)sc2n1` was -77.6% (active). Consider `CCc1nc2c(=O)[nH]cnc2o1`, for which the activity change was 2.34% (inactive). To `C=CCNC(=O)COC(=O)c1ccccc1C(=O)N(C)C1CCCCC1` belongs -110% (active); to `COc1cccc(CNC(=O)CCC2CCCN(C(=O)c3ccoc3C)C2)c1` (stereo unspecified), -8.72% (inactive); to `Cc1cccc(C(=O)NC2CCN(CC(=O)Nc3cccc(Cl)c3)CC2)c1`, -1.48% (inactive). For the molecule `CC1=C(C(=O)N(C)C)CC(CC(=O)NCCc2ccccn2)C(=O)N1CCC1=CCCCC1` (stereo unspecified), the activity change was 6.34% (inactive). To `CC(=O)Nc1ccc(OCC(O)CN2CCN(c3ccccc3Cl)CC2)cc1` (stereo unspecified) belongs -1.41% (inactive). As to `CC1(C)Cc2c(C#N)c(SCc3nc4ccccc4[nH]3)nc(N3CCOCC3)c2CO1`, the activity change was 1.1% (inactive). Consider `Cc1ccc(-n2c(SCC(=O)Nc3ccc4c(c3)OCO4)nnc2-c2ccccn2)cc1`, for which the activity change is 1.11% (inactive). To `CCOCCCN(C)C1CCN(C(=O)c2oc3ccccc3c2NC(=O)Cc2cccc([N+](=O)[O-])c2)CC1` belongs -104% (active).

On to `COc1ccc(S(=O)(=O)NCC(c2ccc(C)cc2)N2CCN(C)CC2)cc1OC` (stereo unspecified), for which the activity change is -2.06% (inactive). To `CC[C@]1(C(=O)OC)[C@H]2C(=O)N(Cc3ccccc3)C(=O)[C@H]2[C@H]2CN=C(SCc3ccccc3)N21` belongs 14.7% (inactive). To `Cc1cccc(C(=O)C(O)(c2ccccc2)C2CCCCC2=O)c1` (stereo unspecified) belongs -14.9% (inactive). The value for `COc1ccc(-c2ccc3[nH]c4c(c3c2)CCN2C[C@H]3[C@H](C)ON(C)[C@H]3C[C@@H]42)cc1` was -3.51% (inactive); that for `Cc1ccc(C(=O)NNC(=O)c2cc3cc4ccccc4nc3s2)cc1` was -14.6% (inactive); that for `COCOCCn1cc(CN2CCS(=O)(=O)N(Cc3ccc(-c4ccccc4)cc3)C(CC(C)C)C2=O)nn1` (stereo unspecified) was -28.9% (inactive). For the molecule `CN(c1ccccc1)S(=O)(=O)c1ccc(C(=O)NCc2cccnc2)cc1`, the activity change is -7.84% (inactive).

`CCN1C(=O)[C@H]2[C@@H](c3ccccc3)N[C@]3(CCCN(Cc4ccc(C)cc4)C3=O)[C@H]2C1=O`: the activity change was 28.9% (inactive). The value for `Cn1c(CNC(=O)c2ccccc2F)nnc1SCc1ccc(F)cc1` was 18.4% (inactive). To `CNC(=O)CSc1nnc(CCc2ccccc2)n1-c1ccccc1` belongs -7.79% (inactive); to `CNC(=O)c1ccc(CN(C)C(=O)c2cc(C3CC3)nc3c2cnn3C(C)C)cc1`, 6.55% (inactive); to `COCCCn1c(C(=O)NC2CCCCC2)cc2c(=O)n3cccc(C)c3nc21`, 5.72% (inactive). To `CCCc1ccc(OCC(O)CN2CCN(C(=O)OCC)CC2)cc1` (stereo unspecified) belongs -6.68% (inactive); to `COc1cccc(CNC(=O)CCC2CCCN(Cc3ccc(OC(F)F)cc3)C2)c1` (stereo unspecified), -93.7% (active).

For the molecule `CCN(CC)CCNC(=O)c1ccc(NC(=O)c2cc(-c3ccncc3)nc3ccccc23)cc1`, the activity change is 4.76% (inactive). To `Cc1ccc(/C=C/C(=O)Nc2cc(S(=O)(=O)N3CCCCCC3)ccc2OCC(F)(F)F)o1` belongs -83.4% (active); to `C[C@@H]1CN([C@@H](C)CO)C(=O)CCCn2cc(nn2)CO[C@H]1CN(C)S(=O)(=O)c1ccc(-n2cccn2)cc1`, 7.17% (inactive); to `O=C1OCCC1=COCCCCOC=C1CCOC1=O`, 5.66% (inactive). The value for `Cn1c(SCC(=O)Nc2cccc(NC(=O)c3cccs3)c2)nnc1-c1ccncc1` was -4.66% (inactive); that for `COc1ccc(Cl)cc1NC(=O)CN(C)C(=O)c1cn(-c2ccccc2)nc1-c1cccs1` was -9.77% (inactive). To `N#Cc1cccc(NC(=O)CN2CCCCCC2)c1` belongs 13.8% (inactive); to `CN1C(=O)/C(=C\c2ccc(-c3ccccc3)o2)SC1=S`, -83.7% (active); to `COc1cc(OC)cc(C(=O)Nc2ccc(-c3nc4ccccc4o3)c(O)c2)c1`, -93.4% (active). Consider `CCC(CC)COC(=O)C1=C(C)NC(=O)NC1c1ccc([N+](=O)[O-])cc1` (stereo unspecified), for which the activity change was 10.1% (inactive). To `C[C@H]1Cn2cnc(C(=O)N[C@H](C)c3ccccc3)c2C(=O)N1` belongs -8.17% (inactive). The value for `C[C@H](CO)N1C[C@H](C)[C@H](CN(C)C(=O)c2ccncc2)OCc2ccccc2-c2c(n(C)c3ccccc23)C1=O` was -0.608% (inactive); that for `CN1CCN(C2Cc3ccc(Cl)cc3Sc3ccc(F)cc32)CC1` (stereo unspecified) was -75.9% (active); that for `CN(Cc1c(F)cccc1Cl)C(=O)COC(=O)Cn1cnc2ccccc2c1=O` was 2.53% (inactive).

With `COc1ccc(C(C)(C)C)cc1NC(=O)CN(C)C1=NS(=O)(=O)c2ccccc21`, the activity change is -5.7% (inactive). In the case of `Cc1ccc(C(=O)NNc2ncnc3ccccc23)cc1`, the activity change was -135% (active).

For the molecule `CC1=C(C(=O)Nc2cccc(C(=O)NCC(C)c3ccccc3)c2)SCCO1` (stereo unspecified), the activity change was 3.22% (inactive). The value for `Cc1ccc(C)c(NC(=S)NNC(=O)c2csc(C)c2)c1` was -0.222% (inactive); that for `CN(C)CCNC(=O)/C(=C/c1cccc([N+](=O)[O-])c1)NC(=O)c1ccccc1` was -83.8% (active); that for `CC1(C)OC(=O)C2=C(CC(c3ccccc3)OC2CCc2ccccc2)O1` (stereo unspecified) was -4.16% (inactive). Regarding `Cc1cc(C)c2nc(N(CCN(C)C)C(=O)/C=C/c3cccs3)sc2c1`, the activity change was -103% (active). With `COc1ccc(C(=O)NCCn2nc(C)cc2C)cc1OC1CCN(C(C)=O)CC1`, the activity change was 12.7% (inactive). To `Nc1cc(C(=O)N2CCN(c3ccccc3Cl)CC2)ccc1N1CC2CC(C1)c1cccc(=O)n1C2` (stereo unspecified) belongs 6.28% (inactive); to `CN(C(=O)c1cccc(NC(=O)Cc2cccc([N+](=O)[O-])c2)c1)C1CCCCC1`, 18.4% (inactive). To `Cc1ccccc1-c1ccc2c(c1)O[C@@H](CN(C)Cc1ccc(C(=O)O)cc1)[C@@H](C)CN([C@H](C)CO)S2(=O)=O` belongs 16.7% (inactive). The value for `COC(=O)c1ccc(N2CCOCC2)c(NC(=O)c2ccc(Br)o2)c1` was -2.48% (inactive); that for `COc1ccc(C2=NS(=O)(=O)N(C)C(C(=O)N(C)Cc3ccccc3)=C2)cc1` was 7.33% (inactive); that for `C[C@H](CO)N1C[C@H](C)[C@H](CN(C)C(=O)Nc2ccc3c(c2)OCO3)Oc2ncc(Br)cc2C1=O` was 12.1% (inactive).

On to `CCc1cc(C(=O)N(CC)CC(=O)Nc2c(F)cccc2F)sc1C`, for which the activity change was 6.15% (inactive). The value for `CCN(CC)C(=O)C1=C(C)N(Cc2ccc(OC)cc2)C(=O)C(CC(=O)NCc2ccco2)C1` (stereo unspecified) was 22.6% (inactive); that for `CCOc1cc(/C=N/NC(=O)c2c(C)nc3ccc(Cl)cn23)ccc1O` was 6.54% (inactive); that for `COc1ccc(CN2CCC(c3nc4ccc(Cl)cc4[nH]3)CC2)cc1` was -98.1% (active). Take `Cc1cccc(N(CC(=O)N2CCCC2)S(C)(=O)=O)c1C`: the activity change is -8.33% (inactive).

As to `CCOc1ccc(NC(=O)N2CCN(CC)CC2)cc1`, the activity change was 10.1% (inactive). As for `CC1CN(C(=S)Nc2cccc(F)c2)CC(C)O1` (stereo unspecified), the activity change is 6.1% (inactive). The value for `C[C@@H]1CN([C@H](C)CO)C(=O)CCCn2nncc2CO[C@@H]1CN(C)C(=O)OCc1ccccc1` was 1.9% (inactive).

For the molecule `COc1cccc(CC2(CO)CCCN(Cc3nc(-c4cccs4)oc3C)C2)c1` (stereo unspecified), the activity change is -14.6% (inactive). `CCOC(=O)CSc1nc2c(sc(=S)n2CCc2ccccc2)c(=O)n1Cc1ccco1`: the activity change is -91% (active). As for `Cc1ccc(C(CNC(=O)Nc2cccc(C)c2)N2CCN(C)CC2)cc1` (stereo unspecified), the activity change is 3.75% (inactive).

As to `O=S(=O)(c1cccs1)N1CCN(CCOc2ccccc2)CC1`, the activity change was -99.6% (active). With `CCCCCC(=O)N1C[C@H](O)[C@@H](n2cc(COC(=O)c3ccccc3)nn2)C[C@@H]1c1ccc(C)cc1`, the activity change is -34.6% (inactive). `O=C(Nc1ccncc1)c1c(F)cccc1F`: the activity change was -70.9% (active). `OC(COc1ccccc1)CN1CCN(c2cccc(Cl)c2)CC1` (stereo unspecified): the activity change was -33.9% (inactive). Turning to `Cn1c(SCC(=O)N2CCOCC2)nnc1-c1ccc(NC(=O)c2ccccc2F)cc1`, the activity change was 7.57% (inactive). The value for `N#Cc1c(NC(=O)CSc2nc3ccccc3c(=O)n2Cc2ccco2)sc2c1CCCC2` was -19.1% (inactive); that for `CNC(=O)C[C@H]1C(=O)N(c2ccc(OC)cc2)C[C@@H]1Cc1ccccc1` was 6.56% (inactive).

(Values after PubChem BioAssay AID720553 (National Center for Advancing Translational Sciences (NCATS), 2013).)
